Most compounds without a hit are left out; they make up all but 3.5% or so of the library.
TEAD-YAP block – TEAD-YAP interaction inhibition; HEK-TIYL cells, TEAD-Gal4/YAP UAS-luciferase luminescence; inhibition, % at 9.12 µM; hit rate 1.4% among 640,000; AID 1259422; in the data active = inhibition above about 32%;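 also: 0% = median of test compound wells and 100% = reference inhibitor wells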
FBW7 act – activators of human E3 ligase FBW7 | Q969H0 | AlphaScreen FBW7–phospho-cyclin E peptide binding, activator screen | normalized activity (activation), % at 26.1 µM | hit rate 0.13% among 650,000 | AID 1259310; in the data active = normalized activity above about 1.9%;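 also: purified mutant Fbw7 with reduced substrate affinity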
GPR151 activ – activates the human receptor GPR151 | hit rate 1% among 650,000 | activation, % at 11.2 µM | Q8TDV0 | AID 1508602 | PathHunter beta-arrestin GPR151 cells, luminescence; in the data active = activation above about 4.9%;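 also: 0% = median of compound wells and 100% = cells with positive control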
MITF primary – inhibitors of human MITF | hit rate 0.91% among 650,000 | AlphaScreen MITF homodimerization, bead proximity signal | inhibition, % at 2.6 µM; in the data active = inhibition above about 50%;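 also: 0% = vehicle wells with protein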
GPR151 conf act – human GPR151 activation, confirmation screen | shares compounds with GPR151 activ | GPR151 PathHunter beta-arrestin cells, luminescence, 90 min; % of EA-reagent control over plate median | activation, % at 11.2 µM | 6,700 tested, under 10 active | AID 1508609;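 active = mean percent activation across replicates above the confirmation screen cutoff of 4.91%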
GPR119 counter – counter-screen for GPR151 activators: effect on human GPR119. hit rate 0.3% among 6,700. GPR119 PathHunter beta-arrestin cells, luminescence, 90 min; 0 = compound-well median, 100 = enzyme-acceptor control. shares compounds with GPR151 activ. activation, % at 11.2 µM;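 active = mean percent activation in the counterscreen above 29.09%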;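 also: counterscreen on off-target GPR119 to flag nonselective hits from the GPR151 activator screen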
Target sequence (Q8TDV5 whole entry, looked up): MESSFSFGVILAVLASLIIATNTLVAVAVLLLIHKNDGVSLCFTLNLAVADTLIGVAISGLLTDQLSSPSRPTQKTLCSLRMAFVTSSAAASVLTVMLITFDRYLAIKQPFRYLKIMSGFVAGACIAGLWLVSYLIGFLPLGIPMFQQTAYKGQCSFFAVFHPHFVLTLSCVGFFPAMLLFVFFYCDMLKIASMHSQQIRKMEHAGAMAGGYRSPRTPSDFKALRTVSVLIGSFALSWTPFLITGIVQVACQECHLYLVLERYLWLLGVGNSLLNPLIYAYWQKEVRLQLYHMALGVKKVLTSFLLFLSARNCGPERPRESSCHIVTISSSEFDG
Starred values were filed as active, the others as inactive; / = no result given.

SMILES | TEAD-YAP block | FBW7 act | GPR151 activ | MITF primary | GPR151 conf act | GPR119 counter
O=C(Nc1cccnc1)Nc1cccc(F)c1 | -7 | 0 | -1 | 8 | / | /
O=C1CCCN1CCCNc1nc(NCCN2CCOCC2)c2ncn(CCN3CCCC3=O)c2n1 | -9 | 0 | 6.4* | 2 | 0 | -11
CCOc1ccccc1NC(=O)C(C)N(c1ccc(Cl)cc1)S(C)(=O)=O (configuration not stated) | 6 | 0 | -1 | 3 | / | /
C=CCSC1=C(C#N)C(c2ccc(Cl)cc2)[C@H](C(=O)OC)C(=O)N1 (some centres not stated) | -1 | 0 | -2 | -6 | / | /
Brc1ccc(C2N(c3ccccc3)CCN2c2ccccc2)s1 | -17 | 0 | 0 | 0 | / | /
Cn1ncc2c(N3CCOCC3)nc(NCc3ccco3)nc21 | -2 | 0 | 5.4* | 17 | 0 | -3
O=C(CSc1nnc2ccc(-c3cccnc3)nn12)N1CCc2ccccc21 | -5 | 1 | 5.4* | 9 | 1 | 4
N#Cc1ccccc1NC(=O)c1ccc([N+](=O)[O-])s1 | -17 | 0 | 0 | -5 | / | /
COc1ccccc1-c1nnc(NC(=O)CSC2=NCCS2)s1 | -7 | 0 | 5.6* | 4 | 1 | 5
CC1(C)C(=O)NCCN1C(=O)CSc1nc(C2CC2)nc2c1cnn2-c1ccccc1 | 24 | 1 | 1 | 19 | / | /
CCCCSc1nsc2sc(C(=O)c3ccccc3)c(N)c12 | -24 | 0 | 0 | 5 | / | /
CCOC(=O)C(C)Sc1nnc(NC(=O)c2c(F)cccc2Cl)s1 (configuration not stated) | 2 | 0 | 5.0* | 1 | 0 | 4
COc1ccc(Cn2nnnc2C(c2ccc(C(F)(F)F)cc2)N2CCN(C)CC2)cc1 (configuration not stated) | -10 | 0 | 1 | -7 | / | /
CCOC(=O)CN1C(=O)c2ccccc2S1(=O)=O | 0 | 0 | 0 | -2 | / | /
CC1CCN(C(=O)CCNC(=O)c2ccc(Cl)cc2)CC1 | -4 | 0 | 2 | 7 | / | /
CC1CCCC(NC(=O)C2N(Cc3ccc(F)cc3)C(=O)C3C(C(=O)Nc4ccc(Cl)cc4)C4C=CC32O4)C1C (configuration not stated) | 1 | 0 | 5.3* | -9 | 0 | 0
CCCCN(CC)c1cnn(-c2ccccc2)c(=O)c1N | -5 | 0 | 9.2* | 13 | 0 | -1
COc1ccc(C(=O)NC2CC2)cc1OC1CCN(Cc2ccc(F)cc2F)CC1 | -22 | 0 | 5.6* | -10 | 0 | 0
O=C1NC(c2ccc(Cl)cc2Cl)Oc2ccccc21 (configuration not stated) | 3 | 0 | 8.9* | 12 | 2 | -1
Oc1ccc(-c2cnn3c(NCc4ccc(F)cc4)ccnc23)cc1 | -26 | 0 | 6.5* | 6 | 1 | 2
COc1ccccc1NC1CC(=O)N(c2ccc(Br)cc2)C1=O (configuration not stated) | 6 | 0 | 0 | -5 | / | /
O=C(CNC(=O)c1cccc(F)c1)N/N=C/c1cc(I)ccc1O | 12 | 0 | 5.0* | 8 | 0 | 3
Cc1ccc(N(CC(O)Cn2nc(C)cc2C)S(=O)(=O)c2ccc([N+](=O)[O-])cc2)cc1 (configuration not stated) | -10 | 0 | 4.9* | 1 | 1 | 2
CC(=O)NCC1CCCN(c2nc3nonc3nc2N2CCSCC2)C1 (configuration not stated) | -5 | 0 | 5.5* | 0 | 1 | 4
O=C(CC1C(=O)NCCN1Cc1ccc(F)cc1)NCCc1cscn1 (configuration not stated) | 0 | 0 | -1 | 4 | / | /
SMILES | TEAD-YAP block | FBW7 act | GPR151 activ | MITF primary | GPR151 conf act | GPR119 counter
Cc1cc(Br)ccc1N(NC(=O)C(O)(c1ccc(Cl)cc1)c1ccc(Cl)cc1)C(=O)c1ccccc1 | 5 | 0 | 1 | -2 | / | /
Cn1nc(-c2ccnc(Nc3ccc(N4CCOCC4)cc3)c2)cc1Nc1ccccc1 | -5 | 0 | 5.7* | -4 | 0 | -6
Cc1cc(S(=O)(=O)N2CCN(c3ccc(F)cc3)CC2)c(Cl)cc1Cl | -11 | 0 | 5.3* | 5 | 1 | 5
Cc1nnc2ccc(SCC(=O)N3CCN(Cc4ccc5c(c4)OCO5)CC3)nn12 | -6 | 0 | 5.7* | 16 | 1 | 5
Cc1cnc(CN2C(=O)CC3(CCCC3)CC2=O)cn1 | 1 | 1 | 2 | 14 | / | /
CCOC(=O)n1nc(Cc2ccncc2)c2ccccc2c1=O | -1 | 0 | 5.2* | 12 | 1 | 7
O=C(O)C1C2CCC(O2)C1C(=O)Nc1ccc2c(c1)OCCO2 (configuration not stated) | 8 | 0 | -1 | 5 | / | /
COc1ccc(OC)c(/C=C2\Oc3c(ccc(O)c3CN3CCN(CCO)CC3)C2=O)c1 | -6 | 0 | -1 | -3 | / | /
CC(C)(C)c1ccc(/C=N/Nc2ccc(S(N)(=O)=O)cc2[N+](=O)[O-])cc1 | 3 | 0 | 5.0* | 4 | 1 | -13
COc1cccc(/C=N/NC(=O)C(=O)NCC(C)C)c1O | -6 | -1 | 30* | 23 | -1 | -15
NC(=O)N/N=C/c1cn(-c2ccccc2)nc1-c1cccs1 | -24 | 0 | 0 | -6 | / | /
O=C(Nc1ccc2c(c1)OCO2)Nc1ccc(Br)cn1 | -81 | 0 | 6.5* | 10 | 0 | -5
Cc1noc(NS(=O)(=O)c2ccc(NC(=O)Nc3ccc(F)cc3F)cc2)c1C | -1 | 0 | -3 | -5 | / | /
Cc1nc2cnc(-c3cccc(N(C)C)c3)cn2c1NC(=O)c1ccncc1 | -25 | 0 | 1 | 16 | / | /
CCOC(=O)c1ccc(NC(=O)CN2C(=O)CSCC2=O)cc1 | 11 | 0 | 3 | -4 | / | /
O=C(NCCCNCCCNC(=O)/C(=N/O)c1ccccc1)/C(=N/O)c1ccccc1 | -6 | 0 | 5.4* | 10 | 0 | 4
Cc1cc(C)nc(N2CCC(CNC(=O)c3ccc(OC4CSC4)cc3)CC2)n1 | -10 | 0 | -1 | 2 | / | /
COc1ccc(NC(=O)CC2C(=O)N(c3ccc(Cl)cc3)C(=S)N2CCCN2CCOCC2)cc1 (configuration not stated) | 1 | 0 | 5.0* | 11 | 0 | 19
O=C(Nc1nc(-c2cc3ccccc3o2)cs1)c1cc2ccccc2oc1=O | 0 | 0 | 21* | 7 | -1 | 8
COC(=O)c1ccc2nc(C)cc(Nc3ccc(C(=O)O)cc3)c2c1 | 11 | 0 | 1 | 18 | / | /
Cc1cc(F)c(F)cc1C(=O)N1CCN(c2cc(C)c([N+](=O)[O-])cc2F)CC1 | -7 | 0 | 1 | 6 | / | /
O=C(Nc1ccccc1)OCC1CCCO1 (configuration not stated) | -35 | 0 | 11* | 3 | 0 | -5
